Results taken from PubChem BioAssay AID1159580 (chemical genetic matrix, 2015).
About 2,000 (36%) of roughly 5,500 compounds were called active. About 18% were inconclusive and are not listed. Cut-off read from the data, not from the text of the source: active = normalized growth mostly below about 0.91 (no sharp cut-off); inconclusive = no clear call, values can overlap the other calls; inactive = mostly above about 0.92. The list shows a part of the results.

Experiment: chemical genetic growth profiling, strain panel (AID 1159580);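 note: tested at 20 µM; growth read once vehicle control cultures reached saturation at 30 °C; 1 = growth at the plate median or of vehicle wells; lower values mean less growth of the strain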
Settings: S. cerevisiae deletion strains, growth OD
[1] = locus YAR019C, strain CDC15, stronger effect = lower value
[2] = locus YBL105C, strain PKC1, stronger effect = lower value
[3] = locus YBR135W, strain CKS1, stronger effect = lower value
[4] = locus YBR136W, strain MEC1, stronger effect = lower value
[5] = locus YBR160W, strain CDC28, stronger effect = lower value
[6] = locus YDL017W, strain CDC7, stronger effect = lower value
[7] = locus YDL028C, strain MPS1, stronger effect = lower value
[8] = locus YDL101C, strain DUN1, stronger effect = lower value
[9] = locus YDL108W, strain KIN28, stronger effect = lower value
[10] = locus YDL214C, strain PRR2, stronger effect = lower value
[11] = locus YDR052C, strain DBF4, stronger effect = lower value
[12] = locus YDR226W, strain ADK1, stronger effect = lower value
[13] = locus YDR477W, strain SNF1, stronger effect = lower value
[14] = locus YER123W, strain YCK3, stronger effect = lower value
[15] = locus YER133W, strain GLC7, stronger effect = lower value
[16] = locus YFL009W, strain cdc4, stronger effect = lower value
[17] = locus YFL029C, strain CAK1, stronger effect = lower value
[18] = locus YFR003C, strain YPI1, stronger effect = lower value
[19] = locus YFR019W, strain FAB1, stronger effect = lower value
[20] = locus YFR028C, strain CDC14, stronger effect = lower value
[21] = locus YGR040W, strain KSS1, stronger effect = lower value
[22] = locus YGR052W, strain FMP48, stronger effect = lower value
[23] = locus YGR092W, strain DBF2, stronger effect = lower value
[24] = locus YHR030C, strain SLT2, stronger effect = lower value
[25] = locus YHR079C, strain IRE1, stronger effect = lower value
[26] = locus YHR082C, strain KSP1, stronger effect = lower value
[27] = locus YHR205W, strain SCH9, stronger effect = lower value
[28] = locus YIL147C, strain SLN1, stronger effect = lower value
[29] = locus YJL095W, strain BCK1, stronger effect = lower value
[30] = locus YJL128C, strain PBS2, stronger effect = lower value
[31] = locus YJL157C, strain FAR1, stronger effect = lower value
[32] = locus YJR016C, strain ILV3, stronger effect = lower value
[33] = locus YJR066W, strain TOR1 (second series), stronger effect = lower value
[34] = locus YJR066W, strain TOR1, stronger effect = lower value
[35] = locus YKL048C, strain ELM1, stronger effect = lower value
[36] = locus YKL067W, strain YNK1, stronger effect = lower value
[37] = locus YKL101W, strain HSL1, stronger effect = lower value
[38] = locus YKL193C, strain SDS22, stronger effect = lower value
[39] = locus YKL203C, strain TOR2, stronger effect = lower value
[40] = locus YLR113W, strain HOG1, stronger effect = lower value
[41] = locus YLR133W, strain CKI1, stronger effect = lower value
[42] = locus YLR403W, strain SFP1, stronger effect = lower value
[43] = locus YML070W, strain DAK1, stronger effect = lower value
[44] = locus YMR001C, strain CDC5, stronger effect = lower value
[45] = locus YMR205C, strain PFK2 (second series), stronger effect = lower value
[46] = locus YMR277W, strain FCP1, stronger effect = lower value
[47] = locus YNL006W, strain LST8, stronger effect = lower value
[48] = locus YNL020C, strain ARK1, stronger effect = lower value
[49] = locus YNL161W, strain CBK1, stronger effect = lower value
[50] = locus YNL183C, strain NPR1, stronger effect = lower value
[51] = locus YNL222W, strain SSU72, stronger effect = lower value
[52] = locus YNL307C, strain MCK1 (second series), stronger effect = lower value
[53] = locus YOL078W, strain AVO1, stronger effect = lower value
[54] = locus YOL136C, strain PFK27, stronger effect = lower value
[55] = locus YOR061W, strain CKA2, stronger effect = lower value
[56] = locus YOR119C, strain RIO1, stronger effect = lower value
[57] = locus YOR231W, strain MKK1, stronger effect = lower value
[58] = locus YOR329C, strain SCD5, stronger effect = lower value
[59] = locus YPL031C, strain PHO85, stronger effect = lower value
[60] = locus YPL153C, strain RAD53, stronger effect = lower value
[61] = locus YPL204W, strain HRR25, stronger effect = lower value
[62] = locus YPL209C, strain IPL1, stronger effect = lower value
[63] = locus YPL256C, strain CLN2, stronger effect = lower value
[64] = locus YPR025C, strain CCL1, stronger effect = lower value
[65] = locus YPR106W, strain ISR1, stronger effect = lower value
[66] = locus YPR111W, strain DBF20, stronger effect = lower value
[67] = strain TSCII, stronger effect = lower value
[68] = locus YDL132W, strain cdc53, stronger effect = lower value
[69] = locus YDR054C, strain cdc34, stronger effect = lower value
[70] = locus YNL207W, strain RIO2, stronger effect = lower value
[71] = strain NNK1, stronger effect = lower value

Measured: normalized growth

CC(C)(C)c1cc(C(=O)/C(C#N)=N\Nc2ccc(Cl)cc2)no1
active: [10] 0.253 | [13] 0.229 | [14] 0.146 | [15] 0.326 | [19] 0.116 | [21] 0.321 | [22] 0.281 | [23] 0.0911 | [24] 0.212 | [25] 0.106 | [26] 0.154 | [27] 0.043 | [29] 0.145 | [30] 0.396 | [31] 0.165 | [33] 0.237 | [34] 0.169 | [35] 0.172 | [36] 0.213 | [37] 0.106 | [39] 0.284 | [40] 0.156 | [41] 0.112 | [42] 0.149 | [43] 0.137 | [45] 0.137 | [48] 0.119 | [50] 0.294 | [52] 0.0976 | [54] 0.191 | [55] 0.103 | [56] 0.337 | [57] 0.0922 | [59] 0.105 | [60] 0.115 | [61] 0.115 | [63] 0.146 | [65] 0.842
inactive: [1] 0.959 | [2] 0.974 | [3] 0.952 | [4] 0.963 | [5] 0.966 | [6] 0.96 | [7] 0.95 | [8] 0.979 | [9] 0.962 | [11] 0.967 | [12] 0.952 | [16] 0.907 | [17] 0.95 | [18] 0.96 | [20] 0.958 | [28] 0.957 | [32] 0.914 | [38] 0.959 | [44] 0.958 | [46] 0.953 | [47] 0.981 | [49] 0.96 | [51] 0.966 | [53] 0.922 | [58] 0.975 | [62] 0.97 | [64] 0.961 | [66] 0.874 | [67] 0.948

N#CC(C#N)=NNc1ccc(-n2ccc(C(F)(F)F)n2)cc1
active: [1] 0.871 | [2] 0.899 | [3] 0.893 | [8] 0.88 | [68] 0.76 | [10] 0.348 | [11] 0.876 | [69] 0.607 | [13] 0.368 | [14] 0.208 | [15] 0.422 | [16] 0.876 | [17] 0.853 | [19] 0.199 | [21] 0.48 | [22] 0.31 | [23] 0.176 | [24] 0.131 | [25] 0.175 | [26] 0.271 | [29] 0.204 | [31] 0.329 | [32] 0.895 | [33] 0.225 | [34] 0.201 | [35] 0.321 | [36] 0.403 | [37] 0.349 | [38] 0.875 | [39] 0.283 | [40] 0.207 | [41] 0.383 | [42] 0.448 | [43] 0.229 | [44] 0.883 | [45] 0.433 | [46] 0.865 | [48] 0.349 | [49] 0.884 | [50] 0.292 | [70] 0.875 | [51] 0.861 | [52] 0.379 | [53] 0.739 | [54] 0.202 | [55] 0.568 | [56] 0.419 | [57] 0.156 | [59] 0.273 | [60] 0.157 | [61] 0.183 | [62] 0.897 | [63] 0.178 | [64] 0.89 | [71] 0.866 | [67] 0.861
inactive: [4] 0.905 | [5] 0.902 | [6] 0.926 | [7] 0.923 | [9] 0.907 | [12] 0.917 | [18] 0.927 | [20] 0.899 | [27] 0.595 | [28] 0.928 | [30] 0.915 | [47] 0.914 | [58] 0.924 | [65] 0.902 | [66] 0.878

N#C/C(=N/Nc1ccc(Cl)cc1)C(=O)C1CC1
active: [1] 0.863 | [2] 0.86 | [3] 0.854 | [4] 0.86 | [5] 0.863 | [6] 0.865 | [7] 0.859 | [8] 0.903 | [9] 0.86 | [68] 0.847 | [11] 0.862 | [69] 0.848 | [12] 0.855 | [13] 0.674 | [14] 0.492 | [15] 0.626 | [16] 0.844 | [17] 0.853 | [18] 0.857 | [20] 0.854 | [21] 0.665 | [23] 0.332 | [24] 0.416 | [28] 0.865 | [29] 0.416 | [32] 0.854 | [35] 0.793 | [38] 0.851 | [39] 0.706 | [40] 0.567 | [42] 0.646 | [44] 0.855 | [46] 0.847 | [47] 0.856 | [49] 0.86 | [50] 0.551 | [70] 0.842 | [51] 0.848 | [52] 0.641 | [53] 0.846 | [56] 0.667 | [57] 0.576 | [58] 0.86 | [59] 0.592 | [60] 0.595 | [61] 0.554 | [62] 0.853 | [63] 0.65 | [64] 0.856 | [67] 0.85
inactive: [10] 0.807 | [19] 0.916 | [22] 0.666 | [25] 0.604 | [26] 0.691 | [27] 0.711 | [30] 0.862 | [31] 0.757 | [33] 0.737 | [34] 0.643 | [36] 0.763 | [37] 0.802 | [41] 0.811 | [43] 0.735 | [45] 0.774 | [48] 0.805 | [54] 0.752 | [55] 0.81 | [65] 0.92 | [66] 0.876 | [71] 0.885
